Experimental data: PubChem BioAssay AID720533 (National Center for Advancing Translational Sciences (NCATS), 2013)
Values joined by “and” are separate entries in the source; they are usually repeats but may differ in a detail not shown here. Equal values may be shown once. The whole screen tested about 18,000 compounds, of which about 750 (4.2%) were called active. Roughly 13% stayed inconclusive and do not appear here. Calls come from the whole dose curve; tested in HEK293 cells. This excerpt belongs to a sample that is enriched for actives. The source holds several records for some structures; these can differ, active in one and inactive in another.

assay: qHTS for Inhibitors of binding or entry into cells for Lassa Virus; details: Lassa virus pseudotyped entry inhibition, cell-based qHTS; series mostly up to 49.2 µM; activity change, negative = inhibition: at the top concentration
% is set by controls: 0 for no effect and ±100 for the full control effect; potency is the fitted concentration of half-maximal effect.

| SMILES | activity change, negative = inhibition | Potency |
| --- | --- | --- |
| COc1ccc(CN(C)CCn2cc(C(=O)N3CCSCC3)nn2)cc1C | -12% (inactive) |  |
| O=C1C(c2ccccn2)=[N+]([O-])c2ccccc21 | 1.18% (inactive) |  |
| CCCCC/C=C\C/C=C\CCCCCCCCCC(=O)NCC(=O)O | 2.05% (inactive) |  |
| COc1ccc(C2=C(N3CCc4ccccc43)C(=O)NC2=O)cc1 | -26.5% (inactive) |  |
| COC1=C[C@H](C(=O)N[C@H]2CCCC[C@H]2NC(C)=O)[C@H](C)[C@@H](c2ccccc2)CC1=O | -1.51% [at 8.59 µM] (inactive) |  |
| CC(C)CNc1cccc2c1S(=O)(=O)N[C@H](CC(C)C)CO2 | 23.9% (inactive) |  |
| O=C1NC(CC(=O)N2CCC(n3c(C4CCC4)nc4cccnc43)CC2)c2ccccc21 (configuration not stated) | -11.6% (inactive) |  |
| C#C[C@]1(O)CC[C@H]2[C@@H]3CCC4=CC(=O)CC[C@@H]4[C@H]3CC[C@@]21CC | -26.1% (inactive) |  |
| CC1(C)S[C@@H]2[C@H](N=CN3CCCCCC3)C(=O)N2[C@H]1C(=O)O | 3.64% (inactive) |  |
| CC1(C)OC[C@@H](COC(=O)CCc2ccc(OC[C@@H](O)CNCCNC(=O)N3CCOCC3)cc2)O1 | inactive |  |
| CO[C@@H]1C[C@@H](C[C@H]2CC[C@H](C)[C@@H]([C@@H](C)C(=O)O)O2)O[C@]2(O[C@](C)([C@H]3CC[C@@](C)(C4OC([C@H]5O[C@@](O)(CO)[C@H](C)C[C@@H]5C)C[C@@H]4C)O3)C[C@H]2C)[C@@H]1C (some centres not stated) |  | 3.16 µM (active) |
| Cc1c2ccc(N(C)c3ccnc(Nc4cccc(S(N)(=O)=O)c4)n3)cc2nn1C | -0.986% (inactive) |  |
| Cc1ccc(S(=O)(=O)N2CCC(=O)N([C@H](COCc3ccccc3)Cc3ccccc3)CC2)cc1 | -0.656% (inactive) |  |
| c1ccc2c(c1)[I+]c1ccccc1-2 |  | 0.891 µM (active) |
| CC[C@H]1CN2CCc3cc(OC)c(OC)cc3[C@@H]2C[C@@H]1C[C@H]1NCCc2cc(OC)c(OC)cc21 |  | 0.1 µM (active) |
| NNc1nnc(Cc2ccncc2)c2ccccc12 | -16.1% (inactive) |  |
| CS(=O)(=O)c1ccc(Oc2nccc(-c3c(-c4ccc(F)cc4)ncn3C3CCNCC3)n2)cc1 | -23.2% (inactive) |  |
| C/C=C(\C)C(=O)OC1C(OC(=O)C2(C)OC2C)c2cc3ccc(=O)oc3cc2OC1(C)C (configuration not stated) | 4.77% (inactive) |  |
| COc1ccc(CCC(=O)c2c(O)cc(OC3OC(CO)C(O)C(O)C3O[C@@H]3OC(C)C(O)C(O)C3O)cc2O)cc1O (some centres not stated) | -1.94% (inactive) |  |
| C=C1/C(=C\C=C2\CCCC3(C)C2CCC3C(C)/C=C/C(O)C2CC2)CC(O)CC1O (configuration not stated) |  | 10 µM (active) |
| C=C(C)C(O)C=CC=Cc1ccccc1 (configuration not stated) | 46.4% [at 8.59 µM] (inactive) |  |
| COC(C)C(C(=O)OCC1=CCN2CC[C@H](O)[C@@H]12)C(C)C (some centres not stated) | -11.7% (inactive) |  |
| C[C@H]1Cc2c(COc3ccccc3)nc3c(c2CO1)CN(C(=O)Nc1cccc(C#N)c1)CC3 | -15.7% [at 8.59 µM] (inactive) and -11.7% [at 8.59 µM] (inactive) |  |
| CN[C@@H]1[C@@H](O)[C@@H](O[C@@H]2[C@H](O)[C@H](O[C@H]3OC(CN)=CC[C@H]3N)[C@@H](N)C[C@H]2N)OCC1(C)O (some centres not stated) | -1.11% (inactive) |  |

| SMILES | activity change, negative = inhibition | Potency |
| --- | --- | --- |
| CO[C@]1(NC(=O)CSC(F)F)C(=O)N2C(C(=O)O)=C(CSc3nnnn3CCO)CO[C@H]21 | -13.4% (inactive) |  |
| C=CC1=C2C=C(C3CC3)N(C(CO)CO)C=C2C(=O)C(C)(OC(=O)c2ccco2)C1=O (configuration not stated) | 4.32% [at 8.59 µM] (inactive) |  |
| Cc1cccc(CN2CCN(C3CN(Cc4cn(Cc5ccccc5F)nn4)S(=O)(=O)C3)CC2)c1 (configuration not stated) | 23.5% (inactive) |  |
| C=CC1=C2C=C(C3CC3)N(CC(C)C)C=C2C(=O)C(C)(OC(=O)c2ccco2)C1=O (configuration not stated) | -4.02% [at 8.59 µM] (inactive) |  |
| CCS(=O)(=O)N(C)[C@@H]1c2cc(C#N)ccc2OC(C)(C)[C@H]1O | inactive |  |
| COCCN1C(=S)NC(c2cccc(F)c2)C(C(=O)OC)=C1C (configuration not stated) | 11% [at 8.59 µM] (inactive) |  |
| CN(Cc1cccc2ncccc12)C(=O)c1cnn(-c2nccc(-c3ccccc3F)n2)c1C1CC1 |  | 12.6 µM (active) |
| CC(O)(COc1ccccc1)c1ccc2c(c1)CN(Cc1cn[nH]c1-c1ccc(F)cc1)CCO2 (configuration not stated) | inactive |  |
| CC1OC(OCC2OC(Oc3c(-c4ccc(O)c(O)c4)oc4cc(O)cc(O)c4c3=O)C(O)C(O)C2O)[C@@H](O)C(O)C1O (some centres not stated) | -10.4% (inactive) |  |
| CC[C@]1(O)C[C@@H]2CN(CCc3c([nH]c4ccccc34)[C@@](C(=O)OC)(c3cc4c(cc3OC)N(C)[C@H]3[C@@](O)(C(=O)OC)[C@H](OC(C)=O)[C@]5(CC)C=CCN6CC[C@]43[C@@H]65)C2)C1 |  | inactive and 22.4 µM (active) |
| CC(C)(O)CCC(O)[C@@](C)(O)C1CC[C@]2(O)C3=CC(=O)C4CC(O)C(O)C[C@]4(C)C3CC[C@]12C (some centres not stated) | -0.611% (inactive) |  |
| Fc1cccc(/C=N\N=C/c2cccc(F)c2)c1 | 2.67% (inactive) |  |
| CC(C)c1ccc2c(c1)c(SC(C)(C)C)c(CC(C)(C)C(=O)O)n2Cc1ccc(Cl)cc1 |  | 25.1 µM (active) |
| COc1ccc(C[C@H](N)C(=O)N[C@@H]2[C@H](O)[C@H](n3cnc4c(N(C)C)ncnc43)O[C@@H]2CO)cc1 |  | 2.51 µM (active) |
| CC[C@H](C)[C@H](NC(=O)[C@@H](N)CCC(=O)O)C(=O)N[C@@H](CC(C)C)C(=O)N[C@@H](CC(=O)O)C(=O)N[C@H](C(=O)N1CCC[C@H]1C(=O)N[C@@H](CO)C(=O)N[C@H](C(=O)O)[C@@H](C)O)C(C)C | -17.7% (inactive) |  |
| Brc1ccc(C2=NCCC(c3ccccc3)O2)cc1 (configuration not stated) | -12.7% (inactive) |  |
| CO[C@@]12[C@@H](COC(N)=O)C3=C(C(=O)C(C)=C(N)C3=O)N1C[C@@H]1N[C@@H]12 | -2.25% (inactive) |  |
| Cc1ccc(-c2nn(CC(C)(C)C)c3ncnc(N)c23)cc1 | -24.1% (inactive) |  |
| C[C@H]1CCC[C@@]2(C)CCCC[C@]12O | -4.17% (inactive) |  |
| O=C(Nc1ccc(O)cc1)c1ccccc1O | -7.09% (inactive) |  |
| CN1CCCC1CCO[C@@](C)(c1ccccc1)c1ccc(Cl)cc1 (some centres not stated) |  | 12.6 µM (active) |
| COc1ccc(O[C@H]2C=C[C@@H](c3ccccc3)O[C@H]2COC(=O)CCC(C)=NOC[C@@H](C)[C@H](OCc2ccccc2)C(C)C)cc1 | -27.6% [at 8.59 µM] (inactive) |  |
| NCCCNCCCCN(CCCN)/[N+]([O-])=N/O | 3.12% (inactive) |  |
